Assay outcomes from PubChem BioAssay.
Sampled rows, rich in hits. Any-hit rate of the full collection: about 3.4%.
TEAD-YAP block: TEAD-YAP interaction inhibition, primary screen, TEAD-YAP interaction inhibitor project, luminescence, HEK-TIYL cells. TEAD-Gal4/YAP UAS-luciferase luminescence. inhibition, % at 9.12 µM. actives 1.4% (n = 640,000). AID 1259422, 2018; in the data active = inhibition above about 32%;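 also: 0% = median of test compound wells and 100% = reference inhibitor wells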
MITF primary: MITF inhibitors, primary screen, biochemical, AlphaScreen, human; AlphaScreen MITF homodimerization, bead proximity signal; inhibition, % at 2.6 µM; actives 0.91% (n = 650,000); in the data active = inhibition above about 50%;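 also: 0% = vehicle wells with protein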
Target sequence (O75030 whole entry, looked up): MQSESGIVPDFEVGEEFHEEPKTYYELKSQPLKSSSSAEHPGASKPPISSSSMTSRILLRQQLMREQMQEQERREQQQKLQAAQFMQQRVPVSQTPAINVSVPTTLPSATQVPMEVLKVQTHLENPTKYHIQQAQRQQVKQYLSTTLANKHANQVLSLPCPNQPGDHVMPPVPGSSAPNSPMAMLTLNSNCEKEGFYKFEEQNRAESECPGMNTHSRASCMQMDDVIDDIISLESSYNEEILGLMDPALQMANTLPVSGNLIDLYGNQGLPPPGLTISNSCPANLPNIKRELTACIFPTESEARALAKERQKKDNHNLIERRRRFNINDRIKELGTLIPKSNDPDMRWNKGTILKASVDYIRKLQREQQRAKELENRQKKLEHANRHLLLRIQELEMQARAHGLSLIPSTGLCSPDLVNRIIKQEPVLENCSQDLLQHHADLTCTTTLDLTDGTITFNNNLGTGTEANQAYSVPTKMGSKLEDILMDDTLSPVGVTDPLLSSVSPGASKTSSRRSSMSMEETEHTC
GPR151 ag: activators of human GPR151, primary screen, cell-based, PathHunter beta-arrestin, luminescence; actives 1% (n = 650,000); activation, % at 11.2 µM; AID 1508602, 2020; PathHunter beta-arrestin GPR151 cells; G-protein coupled receptor 151 (Homo sapiens), Q8TDV0; in the data active = activation above about 4.9%;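 also: 0% = median of compound wells and 100% = cells with positive control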
FBW7 act: FBW7 E3 ligase activators, primary screen, biochemical, AlphaScreen, human; F-box/WD repeat-containing protein 7 (Homo sapiens), Q969H0; AlphaScreen FBW7–phospho-cyclin E peptide binding, activator screen; normalized activity (activation), % at 26.1 µM; actives 0.13% (n = 650,000); in the data active = normalized activity above about 1.9%;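 also: purified mutant Fbw7 with reduced substrate affinity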
An asterisk follows results filed as active.

`Cc1nc(C)c(-c2ccc(SCC(=O)Nc3ccc([N+](=O)[O-])cc3)nn2)s1` gave TEAD-YAP block 47.4*, MITF primary 2.5, GPR151 ag 0.6 and FBW7 act 0.5.
OC(CNCCCN1CCOCC1)COC(c1ccc(F)cc1)c1ccc(F)cc1 (centres undefined) was read as TEAD-YAP block -1.4, MITF primary 35.6, GPR151 ag -0.5 and FBW7 act -0.2.
`Cc1ccc(Nc2nnc(SCC(=O)NC(=O)NCCC(C)C)s2)cc1` gave TEAD-YAP block -3.3, MITF primary 5.1, GPR151 ag 0.1 and FBW7 act -0.1.
`NC(=O)c1cc(N2CCOCC2)nc2ccccc12` gave TEAD-YAP block -1.5, MITF primary 6.5, GPR151 ag -2.0 and FBW7 act 0.1.
Cc1ccc2cc(-c3nc4ccccc4[nH]3)c(=O)oc2c1 was read as TEAD-YAP block -18.7, MITF primary 21.2, GPR151 ag -2.6 and FBW7 act 2.4*.
CC(=O)NC1=NN(C(C)=O)C(C)(c2ccc(NC(C)=O)cc2)S1 (centres undefined) was read as TEAD-YAP block 4.2, MITF primary -5.2, GPR151 ag -0.1 and FBW7 act 0.2.
Screening CC(C)Oc1ccccc1/C=C1/SC(N2CCOCC2)=NC1=O returned TEAD-YAP block 44.9*, MITF primary -4.9, GPR151 ag 0.1 and FBW7 act -0.2.
For CC1CCN(C2=NC(=O)/C(=C\c3ccccc3Cl)S2)CC1 the results were TEAD-YAP block -31.7, MITF primary 8.6, GPR151 ag 1.5 and FBW7 act 0.1.
COc1ccc(NC(=O)/C(C#N)=C/c2ccc(Br)o2)cc1 was read as TEAD-YAP block -14.2, MITF primary 9.4, GPR151 ag -0.4 and FBW7 act -0.1.
For CC(C)n1cnc2c(NCc3ccccc3)nc(-c3ccc(C(=O)NC4CC4)cc3)nc21 the results were TEAD-YAP block -16.8, MITF primary -9.3, GPR151 ag 0.3 and FBW7 act -0.1.
Screening COc1ccc(N2CCN(C(=O)c3ccc(CS(=O)c4ccc(C)cc4)o3)CC2)cc1 (centres undefined) returned TEAD-YAP block 55.6*, MITF primary -1.4, GPR151 ag 0.4 and FBW7 act -0.3.
`COc1cccc(C2C(C#N)=C(N)Oc3ccc4ccccc4c32)c1` (centres undefined) gave TEAD-YAP block 50.1*, MITF primary 16.5, GPR151 ag -0.5 and FBW7 act 0.0.
For Cc1noc(C)c1CCC(=O)N1CCC(C(=O)Nc2cccc(-c3ccco3)c2)CC1 the results were TEAD-YAP block 33.7*, MITF primary -0.3, GPR151 ag -0.2 and FBW7 act 0.0.
For Cc1cccc(NC(=O)/C(C#N)=C\c2ccco2)c1 the results were TEAD-YAP block -61.7, MITF primary 8.2, GPR151 ag 1.3 and FBW7 act -0.1.
For Cc1ccccc1Cc1c(C)nc2nc(SCC(=O)N3CCC(C)CC3)nn2c1C the results were TEAD-YAP block 6.8, MITF primary -1.4, GPR151 ag 0.8 and FBW7 act 0.0.
Screening OC1CCN(c2ncn(-c3ccc(Nc4nccc(-c5cc(F)cc(N6CCOCC6)c5)n4)cc3)n2)CC1 returned TEAD-YAP block 91.0*, MITF primary -0.5, GPR151 ag 0.6 and FBW7 act -0.1.
For Cc1cc(NCCOc2ccccc2)nc(Nc2ccc(N3CCOCC3)cc2)n1 the results were TEAD-YAP block 42.9*, MITF primary 3.8, GPR151 ag -1.9 and FBW7 act -0.4.
CC1CN(Cc2ccccc2[N+](=O)[O-])CC(C)O1 (centres undefined) was read as TEAD-YAP block -0.6, MITF primary 39.5, GPR151 ag -0.9 and FBW7 act -0.3.
Cc1cnc(Nc2cccc(N(C)C)c2)nc1NCCN(C(C)C)C(C)C was read as TEAD-YAP block 9.3, MITF primary 3.2, GPR151 ag -1.4 and FBW7 act -0.1.
For COC(=O)c1[nH]c2c(c1C)C(=O)CC(c1ccc(C)cc1)C2 (centres undefined) the results were TEAD-YAP block -26.5, MITF primary 3.9, GPR151 ag 2.6 and FBW7 act 0.4.
`COC(=O)c1ccc2c(c1)sc1nc(-c3ccccc3)cn12` gave TEAD-YAP block 65.3*, MITF primary -1.0, GPR151 ag -5.8 and FBW7 act -0.4.
For Cc1cc(Nc2cc3ccccc3cc2O)n2ncnc2n1 the results were TEAD-YAP block 64.9*, MITF primary -2.6, GPR151 ag -1.0 and FBW7 act -0.3.
`OCCNc1nc(Nc2ccc(C(F)(F)F)cc2)nc2c1ncn2-c1ccsc1` gave TEAD-YAP block 15.4, MITF primary -17.9, GPR151 ag 0.7 and FBW7 act 0.1.
Screening OCC1CCCN1c1nc(NC2CC2)c2ncn(-c3ccsc3)c2n1 (centres undefined) returned TEAD-YAP block 1.1, MITF primary 3.6, GPR151 ag 2.0 and FBW7 act 0.0.
Screening CC(NS(=O)(=O)c1ccccc1[N+](=O)[O-])C1CC2CCC1C2 (centres undefined) returned TEAD-YAP block 10.6, MITF primary 11.5, GPR151 ag 0.7 and FBW7 act -0.1.
COc1ccc(CN2CCOCC2)c(OC)c1 was read as TEAD-YAP block 2.3, MITF primary -3.4, GPR151 ag 0.0 and FBW7 act -0.3.
Screening CCOc1ccc(Nc2nc(NCc3ccccc3)c3ccccc3n2)cc1 returned TEAD-YAP block 33.4*, MITF primary 1.1, GPR151 ag 2.8 and FBW7 act -0.4.
`COc1cccc(CNC(=O)C(=O)NCC2CCCN2S(=O)(=O)c2ccc(C)cc2)c1` (centres undefined) gave TEAD-YAP block 40.5*, MITF primary 2.5, GPR151 ag 3.5 and FBW7 act -0.1.
O=[N+]([O-])c1ccc(N2CCN(Cc3ccoc3)CC2)cc1 was read as TEAD-YAP block -1.3, MITF primary 8.2, GPR151 ag -0.2 and FBW7 act -0.1.
Screening COc1ccc(C(=O)NCc2ccc3ncccc3c2)cc1OC1CCN(C(C)=O)CC1 returned TEAD-YAP block -1.9, MITF primary -4.0, GPR151 ag 0.5 and FBW7 act 0.0.
For O=[N+]([O-])c1ccc(/C=C/c2nc3ccccc3[nH]2)cc1 the results were TEAD-YAP block 74.1*, MITF primary -2.5, GPR151 ag -8.3 and FBW7 act -0.2.
CC(C)NC(=O)c1ccc(CN2CCOCC2)cc1 was read as TEAD-YAP block -1.7, MITF primary 5.2, GPR151 ag 0.8 and FBW7 act 0.5.
COc1ccc(-n2ncc3c(N4CCN(c5ccccc5OC)CC4)ncnc32)cc1 was read as TEAD-YAP block 7.3, MITF primary -3.2, GPR151 ag -0.4 and FBW7 act 0.0.
For O=C(Nc1ccc(N2CCCCC2)cc1)c1ncn[nH]1 the results were TEAD-YAP block 82.1*, MITF primary 50.5, GPR151 ag -7.2 and FBW7 act -0.9.
COc1cc2nc(CN3CCN(c4ccccn4)CC3)[nH]c(=O)c2cc1OC was read as TEAD-YAP block 72.9*, MITF primary -0.2, GPR151 ag 2.0 and FBW7 act -0.1.
